Measured values taken from PubChem BioAssay AID624256 (NMMLSC, 2012).
The campaign covered roughly 360,000 compounds. About 3,700 (1%) were called active. Another 2% or so got no clear call; they are omitted.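 How the source made its calls: active means normalized GFP-positive differentiation at or above the plate's own cutoff, the solvent-only control mean plus 3 SD; inconclusive means no clear call, values can overlap the other calls; inactive means the rest.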 Only a selection was taken, and actives are over-represented in it overall.

assay: induction of myeloid progenitor differentiation, primary screen, cell-based, flow cytometry, MLPCN library (AID 624256); details: ER-HoxA9 myeloid progenitors, lysozyme-GFP differentiation, at 10 µM; GFP+ MAC1+ double positive: measured here: differentiation confirmed by MAC1 staining, stronger effect = higher value; normalized GFP-positive differentiation: stronger effect = higher value;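 on GFP+ MAC1+ double positive: cells exposed to compound for four days before flow analysis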;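 on normalized GFP-positive differentiation: cells exposed to compound for four days before flow analysis; 0% = DMSO wells and 100% = fulvestrant positive control at 5 µM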

Compound | GFP+ MAC1+ double positive | outcome | normalized GFP-positive differentiation
Cc1ccc2[nH]c3c(=O)n(Cc4ccccn4)cnc3c2c1 | 3% | inactive | 
Cc1cc(=O)oc(C)c1C(=O)NCc1ccc(F)cc1 | 9.2% | inactive | 
CC(NC(=O)COC(=O)CCC(=O)c1ccc(Cl)cc1)c1ccccc1 (stereo unspecified) | 0.8% | inactive | 
Cc1ccccc1-c1nc(NC(C)C)nc2cc(-c3ccccc3)sc12 | 0.6% | inactive | 
COc1ccccc1N1CCN(S(=O)(=O)CCNC(=O)c2ccc(OC(C)C)cc2)CC1 | 1% |  | 44.1% (active)
Cc1ccc(/C=C2\SC(=S)N(CCC(=O)Nc3ccc(O)cc3)C2=O)cc1 | 17.3% |  | 264% (active)
CC(=O)Nc1cccc(Nc2ccc(C#N)cc2)c1 | 0.5% | inactive | 
Cc1ccc2cccc([N+](=O)[O-])c2n1 | 0.8% | inactive | 
O[C@H]1CN(Cc2cccs2)[C@@H](c2ccc(Cl)cc2)C[C@@H]1n1cc(C2CC2)nn1 | 1.3% |  | 3.49% (inactive)
CN1CCN(c2ccc3c(c2)OC[C@H](Cc2ccccc2)NS3(=O)=O)CC1 | 1% | inactive | 
CCCCCCN1CCN(C2CN(Cc3cn(CCCCCC)nn3)S(=O)(=O)C2)CC1 (stereo unspecified) | 0.5% | inactive | 
Cc1ccc(COc2ccc(C(=O)NN)cc2)cc1 | 4.6% |  | 335% (active)
Cc1ccc(C(=O)NC2CCCC(C)C2C)cc1S(=O)(=O)N1CCCCC1 (stereo unspecified) | 2.2% |  | 27.1% (active)
Cc1ccc(C(NC(=O)C2CCN(CCOc3ccc(Cl)cc3Cl)CC2)c2ccccn2)cc1 (stereo unspecified) | 1.4% | inactive | 
O=C(C[C@H]1CC[C@H]2[C@@H](COC[C@H](O)CN2C(=O)c2ccccn2)O1)N1CCN(c2ccccc2)CC1 | 2.6% | inactive | 
COCCNC(=O)C1CCCN(Cc2ccccc2Cl)CC1 (stereo unspecified) | 0.5% | inactive | 
COc1ccccc1CNC(=O)C1CCN(S(C)(=O)=O)CC1 | 0.7% | inactive | 
CC(C)(C)SCCNC(=O)c1cccc([N+](=O)[O-])c1 | 1.8% | inactive | 
CCCCNC(=O)c1nc(C2CCN(S(=O)(=O)c3ccc(F)c(F)c3)CC2)oc1-c1cccc(C(F)(F)F)c1 | 0.6% | inactive | 
O=C(CN1C(=O)CSC1=O)N1CCCC(Nc2ccc(F)cc2)C1 (stereo unspecified) | 0.7% | inactive | 
CC1(C(=O)NS(=O)(=O)c2ccc(C#N)cc2)CCN1C(=O)CC1CCCC1 (stereo unspecified) | 0.6% | inactive | 
Cc1ccc(CNC(=O)CN2CCN(Cc3ccc(Cl)cc3)C2=O)cc1 | 1% | inactive | 
COC(=O)C(C)NC(=O)COc1ccc2ccccc2c1 (stereo unspecified) | 1.3% | inactive | 
